# The source made the active and inactive calls.
# How the values were obtained:
# [1] = small molecules captured by biotinylated probe aFSTL3 – biochemical, small-molecule microarray, fluorescence 635/667, stem cell growth factor project, primary screen (AID 1064); details: higher = more signal;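 also: measures binding of the biotinylated anti-FSTL3 antibody to printed compounds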
# [2] = binders from COS7 lysate, DM2A8 probe, primary screen, torsin A project, cell lysate, small-molecule microarray, fluorescence 635/667 (AID 1065); details: higher = more signal, COS7 lysate expressing mutant human TOR1A
# [3] = small molecules captured by biotinylated probe aFGF2 – biochemical, small-molecule microarray, fluorescence 635/667, stem cell growth factor project, primary screen (AID 1067); details: higher = more signal;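 also: measures binding of biotinylated aFGF2 protein to printed compounds on slides; z-score merges feature fluorescence and signal-to-noise across triplicate slides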
# [4] = small molecules captured by biotinylated probe aFGF10 – biochemical, small-molecule microarray, fluorescence 635/667, stem cell growth factor project, primary screen (AID 1071); details: higher = more signal;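 also: score merges 667 nm spot intensity and signal to noise from triplicate slides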
# [5] = molecular target: Neurogenic locus notch homolog protein 2 (Homo sapiens) (UniProt Q04721); assay: small molecules binding Notch2 protein – biochemical, small-molecule microarray, 635 nm fluorescence, stem cell growth factors, primary screen (AID 1073); details: higher = more signal
# [6] = molecular target: Pro-neuregulin-1, membrane-bound isoform (Homo sapiens) (UniProt Q02297); assay: small molecules binding neuregulin-1 protein – biochemical, small-molecule microarray, fluorescence 635/667, psychiatric disease protein project, primary screen (AID 1075); details: NRG1 binding, 635 nm fluorescence, higher = more signal;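 also: score combines 667 nm spot fluorescence with signal to noise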
# [7] = system: Neuregulin-1 EGF-like domain; assay: small molecules binding NRG1 EGF domain – biochemical, small-molecule microarray, 635 nm fluorescence, primary screen (AID 1081); details: higher = more signal;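 also: binding of the protein to compounds printed on small-molecule microarray slides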
# [8] = FRG1 expression reporter modulators in myotubes – cell-based, C2C12 myotubes, firefly/Renilla luciferase, luminescence, FRG1 inhibition for FSHD, primary screen (AID 1084); details: FRG1 promoter luciferase, higher = more signal, called active from +8 up or from −8 down
# [9] = small molecules captured by biotinylated probe aFST – biochemical, small-molecule microarray, fluorescence 635/667, stem cell growth factor project, primary screen (AID 1086); details: higher = more signal;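 also: score merges 667 nm fluorescence with signal-to-noise of each printed compound spot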
# [10] = binders of probe aHhip on microarray, primary screen, stem cell growth factor project, biochemical, small-molecule microarray, fluorescence 635/667 (AID 1087); details: higher = more signal;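 also: score merges spot fluorescence at 667nm with spot signal to noise ratio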
# [11] = system: PRMT1 (protein arginine N-methyltransferase 1); assay: small molecules binding arginine methyltransferase PRMT1 – biochemical, small-molecule microarray, 635 nm fluorescence, primary screen (AID 1088); details: higher = more signal;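 also: binding of Prmt1 protein to compounds spotted on small-molecule microarray slides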
# [12] = growth effects on S. cerevisiae YJM789 – YJM789 clinical isolate, OD600, 24 h, basal, primary screen (AID 1089); details: higher = more signal, called active from +8 up or from −8 down;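 also: growth of clinical yeast isolate S. cerevisiae YJM 789 seeded 1000 cells per well; test concentration not given here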
# [13] = S. pombe growth modifiers, basal conditions – strain 972, OD600, 24 h, no modulator, primary screen (AID 1090);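 also: basal condition with compound alone and no growth modifier present; test concentration not given here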; details: S. pombe 972 growth, higher = more signal, called active from +8 up or from −8 down
# [14] = budding yeast growth modifiers under rapamycin – strain BY4716, OD600, 96 h, primary screen (AID 1091); also: test concentration not given here; details: S. cerevisiae BY4716 + rapamycin, higher = more signal, called active from +8 up or from −8 down
# [15] = molecular target: Torsin-1A-interacting protein 2 (Homo sapiens) (UniProt Q8NFQ8); assay: small molecules binding lysate-expressed LULL1 – cell lysate, human LULL1 lysate, 635/667 nm fluorescence, primary screen (AID 1092); details: small-molecule microarray, hLULL1 lysate binding, 635 nm fluorescence; higher = more signal;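 also: probe is lysate of COS7 cells overexpressing human LULL1; score merges per-feature 667 nm fluorescence with signal-to-noise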
# [16] = optical density change of DRC41 E. coli – strain DRC41, OD650, 24 h, E. coli filamentation project, primary screen (AID 1093);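 also: MC1000 strain lacking acrAB efflux and sulA so SOS filamentation is blocked; test concentration not given here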; details: E. coli DRC41 growth, higher = more signal, called active from +8 up or from −8 down
# [17] = probe aLefty2 binding to arrayed compounds – biochemical, biotinylated probe, 635/667 nm fluorescence, primary screen (AID 1094); details: small-molecule microarray, higher = more signal;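 also: score merges spot fluorescence near 667 nm with spot signal-to-noise ratio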
# [18] = system: Noggin (protein binding on small-molecule microarray); assay: small molecules binding Noggin protein – biochemical, 635/667 nm fluorescence, primary screen (AID 1095); details: 635 nm fluorescence, higher = more signal;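 also: score merges 667 nm feature fluorescence with signal to noise over triplicate slides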
# [19] = molecular target: Neurogenic locus notch homolog protein 3 (Homo sapiens) (UniProt Q9UM47); assay: small molecules binding NOTCH3 protein – biochemical, 635/667 nm fluorescence, primary screen (AID 1096); details: small-molecule microarray, 635 nm fluorescence, higher = more signal
# [20] = probe aEGFR binding to arrayed compounds – biochemical, biotinylated probe, 635/667 nm fluorescence, primary screen (AID 1097); details: small-molecule microarray, higher = more signal;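 also: probe is a biotinylated anti-EGFR antibody binding compounds printed on slides; score combines fluorescence near 667 nm and signal to noise of each spot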
# Sequence of Torsin-1A-interacting protein 2 (Homo sapiens) (Q8NFQ8 whole entry, looked up): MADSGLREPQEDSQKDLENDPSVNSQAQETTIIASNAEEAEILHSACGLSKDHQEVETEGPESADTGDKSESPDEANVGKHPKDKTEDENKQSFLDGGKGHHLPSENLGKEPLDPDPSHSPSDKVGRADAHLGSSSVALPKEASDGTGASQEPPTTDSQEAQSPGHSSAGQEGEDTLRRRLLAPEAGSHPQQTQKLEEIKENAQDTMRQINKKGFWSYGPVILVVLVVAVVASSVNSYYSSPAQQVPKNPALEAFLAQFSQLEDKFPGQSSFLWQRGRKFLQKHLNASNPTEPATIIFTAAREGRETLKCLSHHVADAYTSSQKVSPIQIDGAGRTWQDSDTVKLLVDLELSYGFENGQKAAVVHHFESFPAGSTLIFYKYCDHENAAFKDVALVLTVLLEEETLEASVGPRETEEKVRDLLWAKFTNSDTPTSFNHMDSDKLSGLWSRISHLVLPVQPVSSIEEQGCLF
# Sequence of Neurogenic locus notch homolog protein 2 (Homo sapiens) (Q04721 whole entry, looked up, canonical isoform): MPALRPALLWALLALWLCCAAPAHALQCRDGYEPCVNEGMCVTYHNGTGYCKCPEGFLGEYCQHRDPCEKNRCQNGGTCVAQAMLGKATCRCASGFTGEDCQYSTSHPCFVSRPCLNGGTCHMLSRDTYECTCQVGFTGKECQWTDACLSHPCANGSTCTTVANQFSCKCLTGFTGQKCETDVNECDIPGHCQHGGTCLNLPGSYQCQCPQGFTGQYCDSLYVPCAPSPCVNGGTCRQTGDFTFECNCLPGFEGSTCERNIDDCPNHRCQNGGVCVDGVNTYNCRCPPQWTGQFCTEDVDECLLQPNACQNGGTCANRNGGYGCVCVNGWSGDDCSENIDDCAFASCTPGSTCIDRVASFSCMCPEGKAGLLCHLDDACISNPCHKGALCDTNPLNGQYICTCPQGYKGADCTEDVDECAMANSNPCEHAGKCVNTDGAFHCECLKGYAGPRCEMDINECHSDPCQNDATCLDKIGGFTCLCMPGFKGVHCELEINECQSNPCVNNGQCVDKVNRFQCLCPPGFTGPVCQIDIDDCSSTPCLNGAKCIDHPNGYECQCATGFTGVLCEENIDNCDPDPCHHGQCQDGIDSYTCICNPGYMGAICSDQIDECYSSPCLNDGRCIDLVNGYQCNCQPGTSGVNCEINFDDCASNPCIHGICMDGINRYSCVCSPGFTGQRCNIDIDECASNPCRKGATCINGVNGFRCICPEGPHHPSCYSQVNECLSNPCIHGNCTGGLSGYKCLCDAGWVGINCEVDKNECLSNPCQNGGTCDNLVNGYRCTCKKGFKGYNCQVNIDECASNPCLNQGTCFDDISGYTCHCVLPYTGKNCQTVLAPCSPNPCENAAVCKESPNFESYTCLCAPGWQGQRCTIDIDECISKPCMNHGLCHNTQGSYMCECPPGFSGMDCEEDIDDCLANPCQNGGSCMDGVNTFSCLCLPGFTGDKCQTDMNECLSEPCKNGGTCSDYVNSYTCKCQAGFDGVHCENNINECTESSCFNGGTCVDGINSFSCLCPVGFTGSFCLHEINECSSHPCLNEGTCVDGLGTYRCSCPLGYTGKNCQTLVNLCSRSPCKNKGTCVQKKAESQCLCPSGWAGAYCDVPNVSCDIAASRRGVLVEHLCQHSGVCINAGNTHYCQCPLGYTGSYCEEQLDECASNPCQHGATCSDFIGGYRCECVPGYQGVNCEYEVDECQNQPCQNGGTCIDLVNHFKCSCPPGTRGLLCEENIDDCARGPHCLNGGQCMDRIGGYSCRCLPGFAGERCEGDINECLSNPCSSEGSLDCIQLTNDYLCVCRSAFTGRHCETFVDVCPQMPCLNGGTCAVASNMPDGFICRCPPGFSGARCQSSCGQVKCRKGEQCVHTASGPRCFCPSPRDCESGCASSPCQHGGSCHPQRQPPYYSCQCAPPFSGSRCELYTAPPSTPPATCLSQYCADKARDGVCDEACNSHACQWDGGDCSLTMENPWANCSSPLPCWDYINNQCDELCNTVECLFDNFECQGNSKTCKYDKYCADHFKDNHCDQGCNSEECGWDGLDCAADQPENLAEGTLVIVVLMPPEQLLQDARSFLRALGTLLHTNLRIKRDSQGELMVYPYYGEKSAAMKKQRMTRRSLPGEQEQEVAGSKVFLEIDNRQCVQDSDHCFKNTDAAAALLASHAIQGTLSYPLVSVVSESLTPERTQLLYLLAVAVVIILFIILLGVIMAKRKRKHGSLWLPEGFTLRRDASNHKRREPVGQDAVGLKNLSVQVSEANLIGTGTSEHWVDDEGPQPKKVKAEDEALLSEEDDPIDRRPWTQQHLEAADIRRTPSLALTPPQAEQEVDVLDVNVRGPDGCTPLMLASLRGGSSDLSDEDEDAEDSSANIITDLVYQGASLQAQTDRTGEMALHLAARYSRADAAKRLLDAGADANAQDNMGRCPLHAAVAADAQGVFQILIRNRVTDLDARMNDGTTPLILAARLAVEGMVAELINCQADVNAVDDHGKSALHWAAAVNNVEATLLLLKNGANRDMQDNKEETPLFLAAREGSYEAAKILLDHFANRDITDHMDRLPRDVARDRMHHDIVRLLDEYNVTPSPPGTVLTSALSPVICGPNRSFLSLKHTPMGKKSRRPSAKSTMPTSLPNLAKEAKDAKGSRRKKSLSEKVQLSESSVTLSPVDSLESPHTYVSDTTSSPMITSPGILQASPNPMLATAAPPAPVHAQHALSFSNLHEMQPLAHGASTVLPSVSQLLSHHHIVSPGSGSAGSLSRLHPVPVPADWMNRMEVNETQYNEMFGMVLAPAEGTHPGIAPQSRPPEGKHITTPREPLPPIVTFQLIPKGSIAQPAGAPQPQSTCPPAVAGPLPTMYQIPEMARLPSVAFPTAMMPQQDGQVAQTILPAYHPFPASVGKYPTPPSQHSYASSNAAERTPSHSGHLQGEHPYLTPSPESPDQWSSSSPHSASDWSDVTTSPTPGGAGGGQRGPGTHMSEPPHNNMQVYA
# Sequence of Pro-neuregulin-1, membrane-bound isoform (Homo sapiens) (Q02297 whole entry, looked up, the tested form may be a part, canonical isoform): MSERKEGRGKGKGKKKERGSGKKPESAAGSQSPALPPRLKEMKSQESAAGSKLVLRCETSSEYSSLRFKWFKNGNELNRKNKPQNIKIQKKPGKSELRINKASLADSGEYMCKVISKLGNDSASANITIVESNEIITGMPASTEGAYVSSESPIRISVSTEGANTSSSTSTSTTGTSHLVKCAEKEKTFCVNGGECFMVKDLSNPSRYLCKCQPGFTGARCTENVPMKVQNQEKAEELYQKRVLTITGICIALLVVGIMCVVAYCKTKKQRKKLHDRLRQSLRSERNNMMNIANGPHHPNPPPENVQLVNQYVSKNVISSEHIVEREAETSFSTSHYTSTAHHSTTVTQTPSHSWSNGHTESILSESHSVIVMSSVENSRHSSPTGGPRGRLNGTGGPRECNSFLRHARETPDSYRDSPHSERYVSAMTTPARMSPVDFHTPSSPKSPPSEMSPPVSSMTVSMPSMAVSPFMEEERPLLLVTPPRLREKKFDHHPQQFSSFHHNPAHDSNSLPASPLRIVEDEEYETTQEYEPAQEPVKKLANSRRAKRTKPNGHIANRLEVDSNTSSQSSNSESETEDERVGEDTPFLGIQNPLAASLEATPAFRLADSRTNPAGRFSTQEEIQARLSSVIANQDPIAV
structure (smiles),measurement,setting,value
O=C1C[C@@H](O)[C@@H](O)[C@@H]2[C@@H]3C(=O)N(Cc4ccc5c(c4)OCO5)C(=O)[C@@H]3CC[C@H]12,composite z-score,[1],-0.296
same,composite z-score,[2],0.348
same,composite z-score,[3],-0.0218
same,composite z-score,[4],0.477
same,composite z-score,[5],0.558
same,composite z-score,[6],0.229
same,composite z-score,[7],0.29
same,z-score,[8],0.376 (inactive)
same,composite z-score,[9],0.078
same,composite z-score,[10],0.0505
same,composite z-score,[11],0.0008
same,z-score,[12],0.264 (inactive)
same,z-score,[13],-0.587 (inactive)
same,z-score,[14],-0.511 (inactive)
same,composite z-score,[15],0.443
same,z-score,[16],0.378 (inactive)
same,composite z-score,[17],-0.136
same,composite z-score,[18],0.318
same,composite z-score,[19],0.406
same,composite z-score,[20],0.0135
CCN1C(=O)[C@H]2[C@H]3[C@H](O)[C@H](O)CC(=NOCC(C)C)[C@@H]3CC[C@H]2C1=O,composite z-score,[1],-0.596
same,composite z-score,[2],0.217
same,composite z-score,[3],-0.142
same,composite z-score,[4],0.361
same,composite z-score,[5],1.23
same,composite z-score,[6],0.42
same,composite z-score,[7],0.336
same,z-score,[8],0.0163 (inactive)
same,composite z-score,[9],0.124
same,composite z-score,[10],0.465
same,composite z-score,[11],1.55
same,z-score,[12],-0.132 (inactive)
same,z-score,[13],-0.666 (inactive)
same,z-score,[14],-0.242 (inactive)
same,composite z-score,[15],2.08
same,z-score,[16],-0.637 (inactive)
same,composite z-score,[17],-0.0898
same,composite z-score,[18],1.11
same,composite z-score,[19],1.12
same,composite z-score,[20],0.051
CCN1C(=O)[C@@H]2[C@H]3C(=CC[C@@H]2C1=O)C1(OCCCO1)[C@H]1O[C@H]1[C@H]3O,composite z-score,[1],-0.418
same,composite z-score,[2],0.771
same,composite z-score,[3],-0.076
same,composite z-score,[4],1.04
same,composite z-score,[5],1.17
same,composite z-score,[6],0.692
same,composite z-score,[7],1.19
same,z-score,[8],7.42 (inactive)
same,composite z-score,[9],0.404
same,composite z-score,[10],-0.236
same,composite z-score,[11],1.44
same,z-score,[12],1.17 (inactive)
same,z-score,[13],-6.63 (inactive)
same,z-score,[14],1.66 (inactive)
same,composite z-score,[15],0.899
same,z-score,[16],-0.0556 (inactive)
same,composite z-score,[17],-0.16
same,composite z-score,[18],0.643
same,composite z-score,[19],1.07
same,composite z-score,[20],0.0043
CO[C@@H]1COC(=O)[C@H](CCSC)NC(=O)CC=C[C@@H](C)COC(=O)CCC[C@H]1C,composite z-score,[1],-0.994
same,composite z-score,[2],2.94
same,composite z-score,[3],-0.167
same,composite z-score,[4],0.114
same,composite z-score,[5],-0.559
same,composite z-score,[6],-1.28
same,composite z-score,[7],1.15
same,z-score,[8],0.0651 (inactive)
same,composite z-score,[9],1.41
same,composite z-score,[10],-0.161
same,composite z-score,[11],1.55
same,z-score,[12],-1.16 (inactive)
same,z-score,[13],0.583 (inactive)
same,z-score,[14],-1.25 (inactive)
same,composite z-score,[15],-0.86
same,z-score,[16],-0.0886 (inactive)
same,composite z-score,[17],-0.0225
same,composite z-score,[18],1.82
same,composite z-score,[19],0.249
same,composite z-score,[20],0.232
CC(C)=CCCC(C)=CCON=C1C[C@@H](O)[C@@H](O)[C@@H]2[C@@H]3C(=O)N(Cc4ccccc4)C(=O)[C@@H]3CC[C@H]12,composite z-score,[1],-0.402
same,composite z-score,[2],-0.0325
same,composite z-score,[3],-0.0263
same,composite z-score,[4],0.734
same,composite z-score,[5],0.686
same,composite z-score,[6],0.774
same,composite z-score,[7],1.06
same,z-score,[8],0.134 (inactive)
same,composite z-score,[9],0.342
same,composite z-score,[10],-0.305
same,composite z-score,[11],1.06
same,z-score,[12],-0.574 (inactive)
same,z-score,[13],-1.58 (inactive)
same,z-score,[14],-1.29 (inactive)
same,composite z-score,[15],1.94
same,z-score,[16],-0.128 (inactive)
same,composite z-score,[17],-0.236
same,composite z-score,[18],0.608
same,composite z-score,[19],0.811
same,composite z-score,[20],-0.034
C[C@H]1Cc2c(COc3ccccc3)nc3c(c2CO1)CN(CCOc1ccccc1)CC3,composite z-score,[1],-0.762
same,composite z-score,[2],0.665
same,composite z-score,[3],-0.0468
same,composite z-score,[4],0.503
same,composite z-score,[5],1.28
same,composite z-score,[6],0.455
same,composite z-score,[7],0.794
same,z-score,[8],-1.16 (inactive)
same,composite z-score,[9],0.0632
same,composite z-score,[10],-0.174
same,composite z-score,[11],1.56
same,z-score,[12],-0.381 (inactive)
same,z-score,[13],-2.38 (inactive)
same,z-score,[14],-1.15 (inactive)
same,composite z-score,[15],1.76
same,z-score,[16],1.11 (inactive)
same,composite z-score,[17],-0.0998
same,composite z-score,[18],0.216
same,composite z-score,[19],1.16
same,composite z-score,[20],-0.0283
O=C1CCCC(C2=CCCCC2=O)C1 (stereo not given),composite z-score,[1],-0.31
same,composite z-score,[2],0.213
same,composite z-score,[3],-0.0895
same,composite z-score,[4],0.0787
same,composite z-score,[5],0.312
same,composite z-score,[6],-0.3
same,composite z-score,[7],0.165
same,z-score,[8],0.222 (inactive)
same,composite z-score,[9],0.0915
same,composite z-score,[10],0.157
same,composite z-score,[11],0.0732
same,z-score,[12],0.222 (inactive)
same,z-score,[13],0.65 (inactive)
same,z-score,[14],0.6 (inactive)
same,composite z-score,[15],-0.168
same,z-score,[16],0.455 (inactive)
same,composite z-score,[17],0.02
same,composite z-score,[18],0.546
same,composite z-score,[19],0.0934
same,composite z-score,[20],-0.029
CCOC(=O)[C@H](Cc1ccccc1)NC(=O)CCC1CC(OC(=O)NCCc2ccc(F)cc2)CC2(CCCC(COC(=O)NCCc3ccccc3OC)O2)O1 (stereo not given in full),composite z-score,[1],-0.582
same,composite z-score,[2],0.238
same,composite z-score,[3],-0.0592
same,composite z-score,[4],0.82
same,composite z-score,[5],0.879
same,composite z-score,[6],0.729
same,composite z-score,[7],1.22
same,z-score,[8],0.865 (inactive)
same,composite z-score,[9],0.759
same,composite z-score,[10],-0.134
same,composite z-score,[11],1.4
same,z-score,[12],-0.053 (inactive)
same,z-score,[13],0.932 (inactive)
same,z-score,[14],0.785 (inactive)
same,composite z-score,[15],2.18
same,z-score,[16],-0.715 (inactive)
same,composite z-score,[17],-0.157
same,composite z-score,[18],0.955
same,composite z-score,[19],1.13
same,composite z-score,[20],0.0846
CCOC(=O)NN=C1C[C@@H](O)[C@@H](O)[C@@H]2[C@@H]3C(=O)N(Cc4ccccc4)C(=O)[C@@H]3CC[C@H]12,composite z-score,[1],-0.276
same,composite z-score,[2],0.695
same,composite z-score,[3],-0.124
same,composite z-score,[4],0.164
same,composite z-score,[5],0.287
same,composite z-score,[6],-0.0283
same,composite z-score,[7],-0.699
same,z-score,[8],1.08 (inactive)
same,composite z-score,[9],0.0387
same,composite z-score,[10],-0.223
same,composite z-score,[11],-0.278
same,z-score,[12],-0.907 (inactive)
same,z-score,[13],-0.524 (inactive)
same,z-score,[14],-1.33 (inactive)
same,composite z-score,[15],-0.308
same,z-score,[16],-0.127 (inactive)
same,composite z-score,[17],-0.138
same,composite z-score,[18],0.0448
same,composite z-score,[19],-0.0518
same,composite z-score,[20],-0.0387
CCOC(=O)[C@H](CC(C)C)NC(=O)CCC1CC(OC(=O)NCc2ccc3c(c2)OCO3)CC2(CCCC(COC(=O)NCC(c3ccccc3)c3ccccc3)O2)O1 (stereo not given in full),composite z-score,[1],-0.354
same,composite z-score,[2],-0.168
same,composite z-score,[3],-0.0692
same,composite z-score,[4],0.229
same,composite z-score,[5],0.129
same,composite z-score,[6],0.49
same,composite z-score,[7],1.17
same,z-score,[8],2.69 (inactive)
same,composite z-score,[9],0.344
same,composite z-score,[10],-0.0994
same,composite z-score,[11],0.915
same,z-score,[12],0.417 (inactive)
same,z-score,[13],0.707 (inactive)
same,z-score,[14],0.34 (inactive)
same,composite z-score,[15],1.6
same,z-score,[16],0.344 (inactive)
same,composite z-score,[17],-0.145
same,composite z-score,[18],0.617
same,composite z-score,[19],0.79
same,composite z-score,[20],-0.0177

# Source: PubChem BioAssay
